# Results from paper PMC4336329 (PLoS ONE, 2015).
# In all, about 310,000 compounds went through this assay and about 14,000 (4.5%) showed an effect of 50% or more. The effect is printed as a negative number. Only a selection was taken, and strong results are over-represented in it overall.
# Molecular target: human ether-à-go-go-related gene (hERG) potassium channel (human, UniProt Q12809)
# Assay: primary screen, population patch clamp on CHO cells stably expressing hERG; higher = less effect of the substance
# 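Note: peak tail current of the secondary pulse compared with the same well before compound.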
# Chain of human ether-à-go-go-related gene (hERG) potassium channel (Q12809 whole entry, looked up): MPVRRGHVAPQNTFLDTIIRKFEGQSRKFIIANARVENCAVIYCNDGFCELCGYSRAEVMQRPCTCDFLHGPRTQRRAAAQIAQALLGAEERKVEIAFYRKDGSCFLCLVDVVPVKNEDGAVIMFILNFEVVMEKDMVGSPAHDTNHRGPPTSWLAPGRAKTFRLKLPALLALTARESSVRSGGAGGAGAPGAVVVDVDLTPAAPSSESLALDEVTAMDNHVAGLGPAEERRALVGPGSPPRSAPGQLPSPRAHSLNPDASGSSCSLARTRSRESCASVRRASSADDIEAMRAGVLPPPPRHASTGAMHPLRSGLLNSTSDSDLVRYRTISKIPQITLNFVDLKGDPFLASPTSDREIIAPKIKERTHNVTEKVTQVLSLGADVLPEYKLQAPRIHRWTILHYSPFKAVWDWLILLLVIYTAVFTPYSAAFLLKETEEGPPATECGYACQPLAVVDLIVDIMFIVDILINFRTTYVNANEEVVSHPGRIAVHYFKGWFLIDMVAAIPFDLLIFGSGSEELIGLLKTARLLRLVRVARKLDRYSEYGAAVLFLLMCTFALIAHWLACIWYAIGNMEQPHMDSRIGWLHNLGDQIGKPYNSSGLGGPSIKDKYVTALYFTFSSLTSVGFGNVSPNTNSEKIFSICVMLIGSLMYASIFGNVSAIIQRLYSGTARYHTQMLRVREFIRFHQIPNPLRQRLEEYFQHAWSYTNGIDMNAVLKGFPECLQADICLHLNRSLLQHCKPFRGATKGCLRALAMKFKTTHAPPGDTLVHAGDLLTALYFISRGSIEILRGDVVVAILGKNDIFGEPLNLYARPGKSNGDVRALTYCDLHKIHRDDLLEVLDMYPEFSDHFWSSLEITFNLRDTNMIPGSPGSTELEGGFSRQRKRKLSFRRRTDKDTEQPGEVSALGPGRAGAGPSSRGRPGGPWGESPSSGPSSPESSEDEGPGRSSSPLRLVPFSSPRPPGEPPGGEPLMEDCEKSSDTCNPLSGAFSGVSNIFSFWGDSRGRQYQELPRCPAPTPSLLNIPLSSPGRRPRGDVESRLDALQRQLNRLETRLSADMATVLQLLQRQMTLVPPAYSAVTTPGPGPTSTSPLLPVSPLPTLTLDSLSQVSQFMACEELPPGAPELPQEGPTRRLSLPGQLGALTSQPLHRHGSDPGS
row,SMILES,"hERG current change (%, negative = inhibition) at 10uM"
1,COCCN(CCOC)c1nc(-c2ccc([N+](=O)[O-])cc2)nc2ccccc12,-34.3%
2,O=C(c1ccco1)N1CCN(C(=O)c2cc(-c3ccc(F)cc3)no2)CC1,-65.1%
3,O=C(C1=C(O)C(=O)N(CCN2CCOCC2)C1c1ccc(Cl)cc1)c1cc2ccccc2o1 (stereo not shown),10.3%
4,N#Cc1c(F)cccc1N1CCN(Cc2ccc3c(c2)OCO3)CC1,-81.3%
5,O=C(Nc1ccc2c(c1)OCCO2)c1cnn(-c2ccccc2)n1,-6.02%
6,ONC(=Nc1ccccc1Cl)c1ccccc1Cl,-14%
7,O=C(c1ccc(N2CCCC2)c([N+](=O)[O-])c1)N1CCN(c2ccccn2)CC1,-21.8%
8,CC(C)(C)c1ccc(S(=O)(=O)N2CCC(c3nc4ccc(Cl)cc4[nH]3)CC2)cc1,-3.97%
9,Cc1sc2ncnc(N/N=C/c3cccc(O)c3)c2c1C,-61.9%
10,Cl.OC(COCC1COc2ccccc2O1)CN1CCc2ccccc2C1 (stereo not shown),-64.9%
11,Cc1ccccc1NC(=O)COc1ccc(Br)cc1CNCCCO.Cl,-15.6%
12,O=C(/C=C/c1ccccc1Cl)N1CCCN(C(=O)/C=C/c2ccccc2Cl)CC1,-26.1%
13,O=S(=O)(Nc1cccc(F)c1)c1cccc2nsnc12,3.21%
14,CCCCc1nc2ccccc2[nH]1,14.2%
15,O=C(NCc1cccnc1)Nc1ccc2c(c1)OCO2,-7.04%
16,C=CCc1cccc(C2Nc3ccccc3C(=O)N2O)c1O (stereo not shown),7.52%
17,CCN(CC(=O)NCc1ccc(Cl)cc1)C(=O)Cc1ccc(OC)cc1,-75.7%
18,CCNc1nc(NC(C)C)nc(Nn2cnnc2)n1,9.05%
19,Cc1ccccc1NC(=O)CCN1CCN(C/C=C/c2ccccc2)CC1,-78.9%
20,O=S(=O)(c1ccccc1)c1nc(-c2ccccc2)oc1NCCCN1CCOCC1,-43.9%
21,CN(C)CCCN1C(=O)c2cccc3c([N+](=O)[O-])ccc(c23)C1=O,-27.7%
22,O=C(c1ccco1)N(Cc1ccc(Cl)cc1)Cc1ccco1,-41.2%

row,SMILES,"hERG current change (%, negative = inhibition) at 10uM"
1,COc1ccc(N2CCC(N3CCN(C)C(CCO)C3)CC2)cc1 (stereo not shown),10.2%
2,O/C(=C\c1ccc2ccccc2n1)c1ccc(O)cc1O,4.33%
3,OCCCNCc1cccc2ccccc12,-15.8%
4,O=C(/C=C/c1ccc2c(c1)OCO2)Nc1cccnc1,-66.4%
5,CCC1CSC(Nc2ccc(C(=O)/C=C/c3ccc(Br)cc3)cc2)=N1 (stereo not shown),0.372%
6,Cc1ccc(S(=O)(=O)/C(C#N)=C/c2c(N3CCCCC3)nc3ccccn3c2=O)cc1,-29.9%
7,COC(=O)c1ccc(NC(=O)C[n+]2ccccc2)cc1.[Cl-],11.9%
8,COc1ccc(N2CCN(C(=O)c3ccc(F)cc3)CC2)c([N+](=O)[O-])c1,-70.1%
9,COc1ccc(NS(=O)(=O)c2ccc(NC(=O)Cc3cccs3)cc2)cc1,12.7%
10,COc1ccc(S(=O)(=O)N(CC(=O)NCc2ccccn2)c2ccc(Cl)cc2)cc1,13.3%
11,Cl.O=C(CN1CCOCC1)Nc1ccc(OC(F)(F)F)cc1,-8.1%
12,COC(=O)c1cc(C#N)c(OC(C)C)nc1C,-6.52%
13,CC(=O)c1cc(C#N)c(SCc2ccc([N+](=O)[O-])cc2)nc1C,17.7%
14,O=C1CCN(CCc2ccccc2)CCN1[C@H](COc1ccccc1)Cc1ccccc1,-78.6%
15,c1ccc(Cn2nnc3cnccc32)cc1,2.3%
16,COc1ccc(Cl)cc1S(=O)(=O)N1CCCC(C(=O)N2CCOCC2)C1 (stereo not shown),-69.4%
17,CSCC(=O)NC1CCCc2c1cnn2-c1cc(F)cc(F)c1 (stereo not shown),-12.6%
18,CN(C)CCCOC(=O)c1ccc(Cl)cc1Cl.Cl,-38.8%
19,NC1=NC(=O)/C(=C\c2ccco2)S1,19.2%
20,O=C(c1ccc(Br)cc1)N1CCC(C(=O)N2CCN(c3ccccc3)CC2)CC1,-68.5%
21,S=C(NCCCN1CCOCC1)NC1CCCC1,8.32%
22,Clc1ccc(C(c2ccc(Cl)cc2)n2cc[n+](CC(OCc3ccc(Cl)cc3Cl)c3ccc(Cl)cc3Cl)c2)cc1.[Cl-] (stereo not shown),-62.8%

row,SMILES,"hERG current change (%, negative = inhibition) at 10uM"
1,Cn1c(SCC(=O)O)nnc1-c1cccc(NC(=O)c2cccc3ccccc23)c1,7.15%
2,Cn1cnc([N+](=O)[O-])c1Sc1ccc(Br)cc1,-20%
3,COc1ccc(CN2CCCC(C(=O)c3cccc(C(F)(F)F)c3)C2)cc1O (stereo not shown),-62.2%
4,COc1cc2c(cc1OC)CN(Cc1cc(=O)oc3cc(C)c(Cl)cc13)CC2,-14.3%
5,N#CCCN1CCN(C(=S)c2ccc(-c3cccc(Cl)c3)o2)CC1,-59.9%
6,CCN(CC)CC#CC(O)(c1ccccc1)c1ccccc1,-42.5%
7,CC(C)C[C@H](NC(=O)NCCC1=CCCCC1)C(=O)O,-4.82%
8,Fc1ccccc1C1c2cccn2CCN1C(=S)Nc1cccc(Br)c1 (stereo not shown),12.9%
9,O=C(O)CC(CC(=O)Nc1ccc(-c2ccccc2)cc1)c1ccccc1 (stereo not shown),9.93%
10,O=C(CCN1CCOCC1)c1ccc(Cl)cc1,28.3%
11,Cc1cccc(NC(=O)NC2(C)CCS(=O)(=O)C2)c1 (stereo not shown),6.52%
12,C=C1CCC[C@]2(C)C[C@H]3OC(=O)C(CN4CCOCC4)[C@H]3C[C@@H]12 (stereo partly shown),17.7%
13,O=C(CSc1nc2c(sc3ccccc32)c(=O)n1Cc1ccco1)NCC1CCCO1 (stereo not shown),-13.9%
14,O=C(NN1CC(C(=O)OCc2ccc(Cl)cc2Cl)CC1=O)c1ccccc1 (stereo not shown),-16.5%
15,O=C(Nc1ccc(Cl)cc1)c1cc2c(cc1O)[nH]c1ccccc12,21%
16,COc1ccc([N+](=O)[O-])cc1C(=O)C(=O)c1ccccc1,8.56%
17,COCCCN1C2=C(C(=O)CC(C)(C)C2)C(c2ccc(O)c(OC)c2)C2=C1CC(C)(C)CC2=O,11.2%
18,CCN(CC)S(=O)(=O)c1ccc(NC(=O)CSc2ncnc3ccccc23)cc1,-8.71%
19,O=C1CSC(c2ccccc2)N1c1ccc(F)cc1F (stereo not shown),4.37%
20,O=C(NC1CCCCC1)c1cc(-c2ccc(O)cc2)on1,0.886%
21,O=C(OCc1cc(=O)n2cc(Br)ccc2n1)C1COc2ccccc2O1 (stereo not shown),-15.5%
22,O=C(c1cc(Cl)cc(Cl)c1)N1CCC(=O)N(C(COCc2ccccc2)Cc2ccccc2)CC1 (stereo not shown),-10%

row,SMILES,"hERG current change (%, negative = inhibition) at 10uM"
1,Cn1nc(C(=O)Nc2ccccc2N2CCOCC2)ccc1=O,-24.4%
2,O=c1c2cn[nH]c2nc(SCc2cc(=O)n3cc(Br)ccc3n2)n1-c1ccc(Br)cc1,-24.8%
3,CCn1nnnc1SCC(=O)N1CCN(c2ccccc2)CC1,-10.4%
4,Cc1ccc(NC(=O)c2ccc([N+](=O)[O-])cc2)cc1S(=O)(=O)N(C)C,-39.6%
5,CCCCN(CC)C(=O)C1CCC(=O)N(c2ccc(OC)cc2)C1c1ccc(OC)c(OC)c1 (stereo not shown),-10.2%
6,CCOc1ccc(NC(=O)[C@@H](NC(=O)c2ccccc2)[C@@H](C)CC)cc1,2.26%
7,Cc1ccc(-c2c3c(=O)n(C)c(=O)n(C)c3cn2N2CCOCC2)cc1,-40%
8,CN(C)CCCN(C(=O)c1cccc(N2C(=O)CCC2=O)c1)c1nc2cc3c(cc2s1)OCO3.Cl,-24%
9,COc1ccc(Cl)cc1NC(=S)NNC(=O)c1cccnc1,36.9%
10,CCc1cccc(NC(=O)C2CCCN(c3ncnc4c3nc3n4CCCCC3)C2)c1 (stereo not shown),-46.4%
11,COc1ccc(-c2cc(=[NH+]c3ccccc3)c3cc(C)ccc3o2)cc1.[O-][Cl+3]([O-])([O-])[O-],24.8%
12,COc1ccccc1N1CCN(CC(O)COc2cccc3ccccc23)CC1.Cl (stereo not shown),-68.3%
13,COc1ccc2nc(SC)c(C#N)cc2c1,15.1%
14,CCC(C)NC(=O)CCc1c(C)nc2c(c(C)nn2-c2ccccc2)c1C (stereo not shown),-1.82%
15,CC1C/C(=C/c2cccn2C)C(=O)/C(=C/c2cccn2C)C1 (stereo not shown),9.5%
16,CCOC(=O)c1cc(CC)sc1NC(=O)CN1CCN(C(=O)C2CCCO2)CC1 (stereo not shown),-65.9%
17,COCCN(C(=O)COC(=O)c1sccc1C)c1c(N)n(Cc2ccccc2)c(=O)[nH]c1=O,15.4%
18,O=C(c1ccccc1[N+](=O)[O-])N1CCC2(CC1)OCCO2,3.53%
19,CC(OC(=O)C1CC1)C(=O)Nc1ncc(Cl)cc1Cl (stereo not shown),18.1%
